# Bioassay records from PubChem BioAssay.
# Cav3 T inh = blocks human Cav3.2 T-type calcium channel. O95180. Cav3.2-expressing cells, Fluo-4 calcium fluorescence FDSS; hits give low values. B-score at 10 µM. actives 4% (n = 100,000);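 active means single-dose well whose peak fluorescence ratio is a statistical outlier from its plate by either plate-standardised score or position-corrected B-score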
# CYP2C19 activ = cytochrome P450 2C19 (human) activation; recombinant CYP2C19, luciferin-H EGE luminescence; hits give high values; 0 = fully inhibited enzyme, 1 = untreated enzyme; activation factor at 5 µM; 96,000 tested, under 10 active;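 active means activation factor of at least 2 at 5 µM in the primary screen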;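 further: 0 = wells with 2.5 mM tranylcypromine and 1 = vehicle-only wells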
# Target sequence (P33261 whole entry, looked up): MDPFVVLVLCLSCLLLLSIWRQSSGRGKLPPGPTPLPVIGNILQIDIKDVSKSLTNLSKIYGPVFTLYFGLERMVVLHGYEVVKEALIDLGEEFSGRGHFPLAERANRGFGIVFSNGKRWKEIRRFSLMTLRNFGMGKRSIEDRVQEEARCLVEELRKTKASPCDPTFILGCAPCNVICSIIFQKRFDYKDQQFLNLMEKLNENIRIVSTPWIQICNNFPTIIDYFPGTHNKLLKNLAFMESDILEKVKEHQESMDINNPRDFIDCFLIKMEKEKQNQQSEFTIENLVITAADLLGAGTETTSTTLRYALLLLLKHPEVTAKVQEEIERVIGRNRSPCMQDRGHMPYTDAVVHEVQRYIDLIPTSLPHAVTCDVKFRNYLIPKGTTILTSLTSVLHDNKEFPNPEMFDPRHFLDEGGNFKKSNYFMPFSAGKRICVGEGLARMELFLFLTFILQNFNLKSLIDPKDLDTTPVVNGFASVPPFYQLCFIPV
# CYP2C9 activ = CYP2C9 (human) activation. recombinant CYP2C9, luciferin-H conversion, luminescence; hits give high values; factor 1 = untreated enzyme, 0 = blocked. activation factor at 5 µM. actives 1.4% (n = 96,000);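 active means activation factor of 2 or more for CYP2C9 at a 5 µM dose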;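 further: 0 = sulfaphenazole-blocked wells and 1 = vehicle-only wells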
# CYP2C9 inh = human CYP2C9 inhibition | P11712 | CYP2C9 Supersomes, luciferin-H conversion, luminescence | inhibition, % at 5 µM | actives 20% (n = 96,000) | AID 777;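 active means blocking of liver enzyme CYP2C9 beyond about 50% at 5 µM, limit read from the data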
# CYP2C19 inh = inhibitors of human CYP2C19. P33261. actives 21% (n = 96,000). CYP2C19 Supersomes, luciferin-H EGE luminescence, 30 min. inhibition, % at 5 µM;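 active means CYP2C19 inhibition above a set limit at 5 µM in the primary screen, cut at about 50% in these data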;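 further: plate controls were negative control wells for no effect and 2.5 mM tranylcypromine positive control for full effect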
# The depositor's hits bear a star; · = no result given. Shown are actives, neighbours in structure and some others; about 27% of the full set was active somewhere.
SMILES,Cav3 T inh,CYP2C19 activ,CYP2C9 activ,CYP2C9 inh,CYP2C19 inh
O=C(NCc1cccs1)c1nc2c(nnn2Cc2ccccc2Cl)c(=O)[nH]1,-4.49*,·,·,·,·
[O-][n+]1onc2c3cc(-c4ccccc4)nnc3ccc21,0.486,0.9,0.8,19.4,10.7
CCn1c(C(=O)N2CCC(C(=O)NCCCSC3CCCCC3)CC2)cc2sccc21,-6.97*,0.5,1.7,-68.1,53.4*
CC(C)NC(=O)/C(=C/c1ccco1)c1ccccc1,0.587,1.1,1,3.0,-9.1
O=C(CSc1nnnn1-c1cccnc1)Nc1ccc(OCc2ccccc2)cc1,0.0255,0.9,0.5,46.6,13.7
O=C(CSc1ncnc2c1cnn2-c1ccccc1)Nc1ccc2c(c1)OCO2,·,0.7,0.4,63.4*,27.5
CCOC(=O)c1cccc(NS(=O)(=O)c2ccc(NC(C)=O)cc2)c1,-2.57,0,0,98.4*,99.8*
COc1ccccc1CNC(=O)C1CCC(CNc2c(N3CCOCC3)c(=O)c2=O)CC1 (stereo not given),-0.511,1,0.9,7.6,-3.3
COc1cccc(CN2C[C@]34C=C[C@@H](C[C@@H]3S2(=O)=O)O4)c1,0.45,·,·,·,·
Cn1cc(S(=O)(=O)CC(=O)N2CCCc3ccccc32)c2ccccc21,0.156,0.2,1.9,-88.4,83.5*
COc1ccc(CC(=O)Nc2ccc(S(=O)(=O)NC(C)C)cc2)cc1,0.0998,0.4,0.4,59.9*,62.1*
NC(=O)[C@H]1CC2(CC(c3cccc(NC(=O)COc4ccc(Cl)cc4)c3)=NO2)CN1C(=O)C(c1ccccc1)c1ccccc1 (stereo not given in full),-2.23,·,·,·,·
Cc1cccc(N(CC(=O)NCc2ccc3c(c2)OCO3)C(=O)CCC(=O)Nc2ccccn2)c1C,·,0.2,0.4,58.8*,81.9*
CCN(CC)S(=O)(=O)c1ccc(NC2c3ccccc3C(=O)N2Cc2ccc3c(c2)OCO3)cc1 (stereo not given),-1.18,0.9,0.9,8.9,12.7
O=C(CN1C(=O)c2ccccc2C1=O)Nc1nc(-c2cccc([N+](=O)[O-])c2)cs1,·,1.1,1.2,-16.8,-13.9
O=S(=O)(c1ccc(Cl)cc1)N1CCCC1c1nc(-c2cccc(Cl)c2)no1 (stereo not given),-3.14,0.9,0.7,25.8,6.7
CC(C)C1=NN(C(=O)c2ccccc2)C(O)(C(C)(C)C)C1 (stereo not given),·,0.8,0.9,5.1,15.7
COc1ccc(C)cc1S(=O)(=O)Nc1ccc(F)cc1,-0.868,0.1,0.3,72.3*,87.9*
O=C(c1cn(-c2ccccc2)nc1-c1cccs1)N1CCN(c2ccccn2)CC1,-6.2*,0,0,99.6*,95.5*
CCOc1ccc(OCC)c(NC(=O)c2[nH]c(C)c(C(C)=O)c2C)c1,1.22,0.6,0.7,30.4,37.7
CC(C)C(=O)NC(NC(=S)Nc1cccc2cccnc12)C(Cl)(Cl)Cl (stereo not given),1.23,0.5,0.2,83.8*,45.8
CC(=O)c1cc(-c2ccccc2)n(CC(=O)NCc2cccs2)c1C,·,0.1,0.6,41.0,88.2*
O=C(/C=C/c1ccccc1)NC(NC(=S)Nc1cccc(Cl)c1)C(Cl)(Cl)Cl (stereo not given),-1.64,1,0.2,77.0*,0.8
CC(C)CCNC(=O)Cn1c(=O)oc2cc(S(=O)(=O)N3CCc4ccccc43)ccc21,-1.98,0.7,0.2,82.9*,34.2
Nc1ccc(S(=O)(=O)Nc2ccccn2)cc1,0.0648,·,·,·,·
SMILES,Cav3 T inh,CYP2C19 activ,CYP2C9 activ,CYP2C9 inh,CYP2C19 inh
CCSc1ccccc1C(=O)NCc1ccco1,0.00698,0.9,1.1,-10.9,7.1
COc1ccc(NC(=O)CC2Oc3ccccc3NC2=O)cc1 (stereo not given),-0.183,0.8,1,3.9,22.7
O=C(NCC1CCCO1)c1ccc2c(c1)C(=O)N(C1CCCCC1)C2=O (stereo not given),0.934,1,0.4,60.6*,1.2
OC(Cn1nnc2ccccc21)Cn1c(C(F)(F)F)nc2ccccc21 (stereo not given),-0.0764,0.7,0.4,57.3*,34.9
CCC(=O)Nc1nc(C)c(-c2csc(Nc3ccc(S(=O)(=O)Nc4cc(C)on4)cc3)n2)s1,0.0534,1,0.7,33.3,-1.6
CSc1oc(-c2ccccc2)nc1S(=O)(=O)c1ccc(C)cc1,1.04,0.9,1.1,-9.2,7.5
O=C(O)CSc1nnc(SCc2cccc3ccccc23)s1,-1.2,1,0.5,45.5,-4.1
CC(=O)Nc1cccc(NC(=O)CSc2nc(C)c(C)c(C)c2C#N)c1,0.879,0.3,0.8,18.9,67.4*
